The target of assay [1] is T1, Mitogen-activated protein kinase kinase kinase 5 (Homo sapiens) (UniProt Q99683).
T1 sequence (whole entry): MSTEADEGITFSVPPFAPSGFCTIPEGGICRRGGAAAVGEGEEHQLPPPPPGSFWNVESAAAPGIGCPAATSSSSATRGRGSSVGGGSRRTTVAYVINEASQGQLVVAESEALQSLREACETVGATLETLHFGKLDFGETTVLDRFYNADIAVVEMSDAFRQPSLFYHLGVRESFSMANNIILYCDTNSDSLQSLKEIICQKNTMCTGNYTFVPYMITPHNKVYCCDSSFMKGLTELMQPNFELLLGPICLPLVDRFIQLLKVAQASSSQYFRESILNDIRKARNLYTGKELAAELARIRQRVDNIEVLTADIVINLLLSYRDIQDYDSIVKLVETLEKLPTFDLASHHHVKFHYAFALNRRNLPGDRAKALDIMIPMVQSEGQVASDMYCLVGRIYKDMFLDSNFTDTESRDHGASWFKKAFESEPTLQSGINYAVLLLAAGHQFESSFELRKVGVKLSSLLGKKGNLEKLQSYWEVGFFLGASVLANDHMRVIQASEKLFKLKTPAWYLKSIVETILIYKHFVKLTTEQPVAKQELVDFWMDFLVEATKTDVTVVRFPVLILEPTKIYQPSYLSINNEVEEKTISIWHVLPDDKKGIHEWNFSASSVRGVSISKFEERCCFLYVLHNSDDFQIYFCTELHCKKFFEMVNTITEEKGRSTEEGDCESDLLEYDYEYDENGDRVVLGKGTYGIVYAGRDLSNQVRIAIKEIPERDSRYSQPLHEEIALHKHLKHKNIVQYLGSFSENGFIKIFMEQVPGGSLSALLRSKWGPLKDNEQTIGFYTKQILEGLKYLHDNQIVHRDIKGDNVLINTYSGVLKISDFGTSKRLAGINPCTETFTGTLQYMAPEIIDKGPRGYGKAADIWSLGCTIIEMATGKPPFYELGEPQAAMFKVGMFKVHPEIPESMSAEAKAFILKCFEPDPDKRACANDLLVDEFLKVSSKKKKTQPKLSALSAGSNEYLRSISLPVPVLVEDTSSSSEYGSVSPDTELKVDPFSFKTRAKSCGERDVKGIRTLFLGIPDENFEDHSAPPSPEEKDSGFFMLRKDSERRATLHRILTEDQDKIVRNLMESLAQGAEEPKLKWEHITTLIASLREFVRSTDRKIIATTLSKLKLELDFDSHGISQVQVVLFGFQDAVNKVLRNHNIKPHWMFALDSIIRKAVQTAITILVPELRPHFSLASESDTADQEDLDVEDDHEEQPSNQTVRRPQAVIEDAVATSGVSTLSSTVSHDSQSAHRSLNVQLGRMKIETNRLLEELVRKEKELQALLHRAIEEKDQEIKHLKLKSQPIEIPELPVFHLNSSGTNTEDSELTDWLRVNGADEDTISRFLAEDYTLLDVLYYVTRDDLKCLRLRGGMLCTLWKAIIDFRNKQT
Conditions: at 10 µM; call rule not given here.

The target of assay [2] is Tyrosine-protein kinase ABL1 (Homo sapiens) (UniProt P00519). Conditions: at 1 µM.
Sequence of Tyrosine-protein kinase ABL1 (Homo sapiens) (P00519 whole entry): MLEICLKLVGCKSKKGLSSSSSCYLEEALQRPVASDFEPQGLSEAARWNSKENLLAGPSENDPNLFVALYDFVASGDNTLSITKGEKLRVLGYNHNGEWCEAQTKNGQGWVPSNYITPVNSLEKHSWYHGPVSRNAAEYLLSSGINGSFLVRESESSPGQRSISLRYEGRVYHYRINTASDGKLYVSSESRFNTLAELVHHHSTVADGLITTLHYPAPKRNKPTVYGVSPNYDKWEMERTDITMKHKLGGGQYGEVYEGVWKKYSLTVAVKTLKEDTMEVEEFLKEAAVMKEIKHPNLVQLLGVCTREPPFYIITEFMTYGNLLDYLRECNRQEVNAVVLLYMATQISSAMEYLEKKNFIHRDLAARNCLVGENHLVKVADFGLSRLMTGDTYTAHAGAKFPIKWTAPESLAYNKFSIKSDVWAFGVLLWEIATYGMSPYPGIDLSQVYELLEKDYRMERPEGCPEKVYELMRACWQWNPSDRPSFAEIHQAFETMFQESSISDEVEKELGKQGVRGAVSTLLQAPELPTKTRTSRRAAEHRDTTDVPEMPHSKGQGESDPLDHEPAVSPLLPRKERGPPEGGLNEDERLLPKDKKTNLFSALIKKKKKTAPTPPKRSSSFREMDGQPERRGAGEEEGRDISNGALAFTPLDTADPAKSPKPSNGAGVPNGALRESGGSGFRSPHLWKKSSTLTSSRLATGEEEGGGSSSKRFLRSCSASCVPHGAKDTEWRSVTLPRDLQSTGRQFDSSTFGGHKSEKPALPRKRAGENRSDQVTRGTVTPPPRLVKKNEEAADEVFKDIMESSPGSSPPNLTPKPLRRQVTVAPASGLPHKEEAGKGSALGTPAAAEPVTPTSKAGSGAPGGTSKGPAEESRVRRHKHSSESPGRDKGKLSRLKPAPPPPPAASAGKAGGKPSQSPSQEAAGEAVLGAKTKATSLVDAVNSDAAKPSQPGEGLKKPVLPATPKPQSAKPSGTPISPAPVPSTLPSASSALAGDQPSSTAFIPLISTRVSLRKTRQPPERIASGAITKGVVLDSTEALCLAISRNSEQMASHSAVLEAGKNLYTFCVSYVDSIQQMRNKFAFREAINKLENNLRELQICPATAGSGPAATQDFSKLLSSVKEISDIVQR
For assay [3] the target is unchanged. The settings on record: at 10 µM.
Assay [4] concerns the target Tyrosine-protein kinase ABL2 (Homo sapiens) (UniProt P42684). The settings on record: at 1 µM.
Assay [5] has the same target. The settings on record: at 10 µM.
In assay [6] the target is T2, Aurora kinase A (Homo sapiens) (UniProt O14965).
T2 sequence (whole entry): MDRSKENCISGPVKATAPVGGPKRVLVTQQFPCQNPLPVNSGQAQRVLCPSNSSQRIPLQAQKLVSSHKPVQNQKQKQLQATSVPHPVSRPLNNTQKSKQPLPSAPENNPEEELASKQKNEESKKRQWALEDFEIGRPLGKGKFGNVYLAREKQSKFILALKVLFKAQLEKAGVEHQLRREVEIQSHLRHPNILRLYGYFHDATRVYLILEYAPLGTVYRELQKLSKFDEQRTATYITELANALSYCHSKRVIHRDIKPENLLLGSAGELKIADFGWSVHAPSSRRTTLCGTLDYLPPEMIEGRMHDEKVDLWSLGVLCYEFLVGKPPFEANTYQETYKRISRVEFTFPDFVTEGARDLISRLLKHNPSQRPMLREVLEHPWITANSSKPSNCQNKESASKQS
Conditions: at 1 µM.

The target of assay [7] is T2, Aurora kinase A (Homo sapiens). The settings on record: at 10 µM.
Assay [8] deals with Aurora kinase B (Homo sapiens) (UniProt Q96GD4). Conditions: at 1 µM.
Sequence of Aurora kinase B (Homo sapiens) (Q96GD4 whole entry): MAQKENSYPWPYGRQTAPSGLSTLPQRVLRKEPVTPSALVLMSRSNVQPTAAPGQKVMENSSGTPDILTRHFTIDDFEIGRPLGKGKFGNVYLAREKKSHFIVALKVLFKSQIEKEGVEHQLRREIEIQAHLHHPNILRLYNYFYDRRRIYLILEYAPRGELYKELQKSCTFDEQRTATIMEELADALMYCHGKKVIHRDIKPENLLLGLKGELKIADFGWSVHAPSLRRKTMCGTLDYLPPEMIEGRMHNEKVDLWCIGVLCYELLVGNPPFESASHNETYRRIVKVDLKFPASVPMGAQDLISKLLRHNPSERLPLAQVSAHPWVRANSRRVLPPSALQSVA
The target is the same in assay [9]. The settings on record: at 10 µM.
Assay [10] concerns the target T3, Aurora kinase C (Homo sapiens) (UniProt Q9UQB9).
T3 sequence (whole entry): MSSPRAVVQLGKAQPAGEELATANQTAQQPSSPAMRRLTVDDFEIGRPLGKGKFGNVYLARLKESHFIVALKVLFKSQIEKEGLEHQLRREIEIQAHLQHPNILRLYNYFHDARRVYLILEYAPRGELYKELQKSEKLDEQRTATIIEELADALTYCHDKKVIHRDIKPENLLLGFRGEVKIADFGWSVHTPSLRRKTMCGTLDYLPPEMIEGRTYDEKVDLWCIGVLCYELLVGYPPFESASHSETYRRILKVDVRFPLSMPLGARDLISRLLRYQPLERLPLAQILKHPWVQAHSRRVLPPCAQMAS
Conditions: at 1 µM.

The target in assay [11] is T3, Aurora kinase C (Homo sapiens). The settings on record: at 10 µM.
Assay [12] concerns the target Tyrosine-protein kinase receptor UFO (Homo sapiens) (UniProt P30530). The settings on record: at 1 µM.
For assay [13] the target is unchanged. Conditions: at 10 µM.
Assay [14] concerns the target Protein-tyrosine kinase 6 (Homo sapiens) (UniProt Q13882). Conditions: at 1 µM.
The target is the same in assay [15]. The settings on record: at 10 µM.
Assay [16] addresses Tyrosine-protein kinase BTK (Homo sapiens) (UniProt Q06187). The settings on record: at 1 µM.
For assay [17] the target is unchanged. The settings on record: at 10 µM.
The target of assay [18] is Tyrosine-protein kinase Blk (Homo sapiens) (UniProt P51451). Conditions: at 1 µM.
Sequence of Tyrosine-protein kinase Blk (Homo sapiens) (P51451 2-505 limits assumed): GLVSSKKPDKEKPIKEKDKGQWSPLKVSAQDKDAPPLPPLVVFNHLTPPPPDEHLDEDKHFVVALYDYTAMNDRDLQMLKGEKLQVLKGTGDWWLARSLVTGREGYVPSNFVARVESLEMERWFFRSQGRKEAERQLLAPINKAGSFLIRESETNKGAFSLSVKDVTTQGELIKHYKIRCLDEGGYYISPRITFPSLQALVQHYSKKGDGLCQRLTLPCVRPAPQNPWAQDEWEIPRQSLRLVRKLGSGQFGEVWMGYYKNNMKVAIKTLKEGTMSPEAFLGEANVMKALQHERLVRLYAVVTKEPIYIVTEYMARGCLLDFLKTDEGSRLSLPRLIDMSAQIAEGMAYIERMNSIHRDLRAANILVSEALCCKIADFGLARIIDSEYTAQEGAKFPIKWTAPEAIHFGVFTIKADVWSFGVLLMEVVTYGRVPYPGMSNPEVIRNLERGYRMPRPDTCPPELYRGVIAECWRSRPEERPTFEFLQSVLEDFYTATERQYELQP
Assay [19] has the same target. The settings on record: at 10 µM.
The target of assay [20] is T4, Protein kinase C zeta type (Homo sapiens) (UniProt Q05513).
T4 sequence (whole entry): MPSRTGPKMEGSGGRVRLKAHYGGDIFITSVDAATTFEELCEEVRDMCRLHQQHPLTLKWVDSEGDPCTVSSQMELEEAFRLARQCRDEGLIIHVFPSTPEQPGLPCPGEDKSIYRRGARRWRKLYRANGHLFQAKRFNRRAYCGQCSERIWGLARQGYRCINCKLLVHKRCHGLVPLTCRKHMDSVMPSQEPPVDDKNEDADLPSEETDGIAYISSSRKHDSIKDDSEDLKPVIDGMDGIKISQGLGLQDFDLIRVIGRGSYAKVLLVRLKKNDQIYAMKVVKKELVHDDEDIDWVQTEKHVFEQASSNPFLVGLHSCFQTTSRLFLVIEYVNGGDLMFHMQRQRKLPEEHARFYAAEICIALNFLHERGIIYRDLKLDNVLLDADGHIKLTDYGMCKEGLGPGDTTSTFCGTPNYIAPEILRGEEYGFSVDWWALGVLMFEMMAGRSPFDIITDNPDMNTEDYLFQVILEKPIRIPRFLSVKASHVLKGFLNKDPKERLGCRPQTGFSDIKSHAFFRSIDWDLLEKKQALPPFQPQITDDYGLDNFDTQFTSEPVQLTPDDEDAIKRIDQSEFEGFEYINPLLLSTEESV
Conditions: at 1 µM.

Sequence of Tyrosine-protein kinase ABL2 (Homo sapiens) (P42684 whole entry): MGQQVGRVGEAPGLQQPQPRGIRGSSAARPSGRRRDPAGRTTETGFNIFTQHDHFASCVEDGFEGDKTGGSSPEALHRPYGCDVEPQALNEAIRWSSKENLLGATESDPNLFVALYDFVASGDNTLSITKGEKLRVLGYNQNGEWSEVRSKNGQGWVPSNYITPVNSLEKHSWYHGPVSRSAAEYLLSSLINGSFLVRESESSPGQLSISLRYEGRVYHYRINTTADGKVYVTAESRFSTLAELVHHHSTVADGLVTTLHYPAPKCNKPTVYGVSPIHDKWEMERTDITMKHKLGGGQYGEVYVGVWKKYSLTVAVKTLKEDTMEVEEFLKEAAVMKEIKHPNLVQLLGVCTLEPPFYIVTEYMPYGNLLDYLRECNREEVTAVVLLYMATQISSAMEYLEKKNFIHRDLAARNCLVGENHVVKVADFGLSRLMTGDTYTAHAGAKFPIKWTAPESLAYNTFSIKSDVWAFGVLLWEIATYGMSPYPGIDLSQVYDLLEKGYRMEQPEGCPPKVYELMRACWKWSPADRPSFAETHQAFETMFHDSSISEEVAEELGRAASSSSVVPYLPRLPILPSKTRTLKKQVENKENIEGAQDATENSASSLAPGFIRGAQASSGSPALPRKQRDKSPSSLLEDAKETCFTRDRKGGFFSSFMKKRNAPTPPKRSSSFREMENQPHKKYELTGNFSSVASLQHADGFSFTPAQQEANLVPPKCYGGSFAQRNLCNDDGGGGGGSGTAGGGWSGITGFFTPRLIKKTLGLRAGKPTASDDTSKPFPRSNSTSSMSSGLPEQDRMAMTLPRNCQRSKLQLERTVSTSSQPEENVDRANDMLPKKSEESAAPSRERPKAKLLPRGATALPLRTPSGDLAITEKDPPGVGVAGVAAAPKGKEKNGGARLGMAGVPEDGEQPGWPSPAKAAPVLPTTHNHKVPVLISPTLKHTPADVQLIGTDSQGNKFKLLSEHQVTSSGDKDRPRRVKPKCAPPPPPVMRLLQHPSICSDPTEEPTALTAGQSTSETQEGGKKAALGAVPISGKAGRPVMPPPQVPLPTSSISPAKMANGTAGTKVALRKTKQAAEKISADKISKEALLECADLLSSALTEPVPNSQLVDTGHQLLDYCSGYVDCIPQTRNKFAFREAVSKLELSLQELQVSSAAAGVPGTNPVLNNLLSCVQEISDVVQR
Sequence of Tyrosine-protein kinase BTK (Homo sapiens) (Q06187 whole entry): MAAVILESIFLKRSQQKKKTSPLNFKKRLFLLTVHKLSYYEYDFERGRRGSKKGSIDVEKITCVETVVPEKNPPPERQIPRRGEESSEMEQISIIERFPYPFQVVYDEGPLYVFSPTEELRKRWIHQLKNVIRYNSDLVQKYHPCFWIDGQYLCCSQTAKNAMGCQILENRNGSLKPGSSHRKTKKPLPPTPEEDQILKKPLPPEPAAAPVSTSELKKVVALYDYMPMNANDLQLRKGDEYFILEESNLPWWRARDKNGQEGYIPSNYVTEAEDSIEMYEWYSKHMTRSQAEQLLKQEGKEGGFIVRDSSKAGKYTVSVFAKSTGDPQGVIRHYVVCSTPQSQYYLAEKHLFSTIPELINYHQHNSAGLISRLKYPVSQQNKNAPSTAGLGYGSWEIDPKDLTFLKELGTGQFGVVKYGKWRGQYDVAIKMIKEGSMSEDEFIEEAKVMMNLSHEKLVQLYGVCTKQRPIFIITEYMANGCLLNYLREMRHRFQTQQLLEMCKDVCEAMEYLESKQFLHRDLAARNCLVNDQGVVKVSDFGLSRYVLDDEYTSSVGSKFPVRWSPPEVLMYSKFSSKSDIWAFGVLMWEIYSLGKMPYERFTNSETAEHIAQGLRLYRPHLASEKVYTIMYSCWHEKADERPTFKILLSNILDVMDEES
Sequence of Protein-tyrosine kinase 6 (Homo sapiens) (Q13882 whole entry, looked up): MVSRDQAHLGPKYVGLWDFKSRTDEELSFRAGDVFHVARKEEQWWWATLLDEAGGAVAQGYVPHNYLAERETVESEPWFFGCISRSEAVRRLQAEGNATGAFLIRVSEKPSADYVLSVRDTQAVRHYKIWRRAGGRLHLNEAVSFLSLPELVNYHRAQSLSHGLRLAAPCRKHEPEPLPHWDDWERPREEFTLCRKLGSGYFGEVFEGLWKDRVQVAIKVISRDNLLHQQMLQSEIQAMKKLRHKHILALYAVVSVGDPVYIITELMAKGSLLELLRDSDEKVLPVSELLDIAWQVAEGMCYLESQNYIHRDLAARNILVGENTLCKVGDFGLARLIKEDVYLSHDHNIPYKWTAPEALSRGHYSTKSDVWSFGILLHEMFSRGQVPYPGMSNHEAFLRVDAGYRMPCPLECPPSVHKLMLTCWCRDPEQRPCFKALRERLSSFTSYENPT

In the case of `CCCCc1c(-c2ccc(O)cc2)[nH]c2nccnc12`, the residual activity in assay [1] is 83%; in assay [2], 81%; in assay [3], 44%; in assay [4], 75%; in [5] it was 60%; in assay [6] it was 6%. Also, the residual activity in assay [7] came to 20%; in assay [8] it was 2%; in assay [9], 0%; in [10] it was 50%; in assay [11], 49%; in assay [12] it was 92%. For the same compound, the residual activity was determined as 75% in assay [13]; 31% in [14]; 29% in assay [15]; 33% in assay [16]; 10% in assay [17]; 73% in assay [18]. The residual activity in assay [19] came to 50%.

As to `O=C1C(Cl)=C(N2C(=O)CCC2=O)C(=O)c2ccccc21`, the residual activity came to 91% in [1]; 92% in assay [2]; 66% in [3]; 97% in assay [4]; 83% in assay [5]; 73% in assay [8]. The residual activity in assay [9] was 36%; in assay [10], 67%; in assay [11], 62%; in assay [13], 80%; in [16] it was 91%; in assay [17], 95%. In assay [19], the residual activity stood at 95%.

`N#C/C(=C1/Nc2ccccc2S1)c1ccnc(NCCc2cccnc2)n1`: the residual activity came out at 79% in assay [1]; 115% in assay [2]; 80% in assay [3]; 99% in [4]; 76% in assay [5]; 64% in [6]. Besides, the residual activity was found to be 48% in assay [7]; 60% in [14]; 37% in assay [15]; 96% in assay [16]; 43% in assay [17].

In the case of `Nc1ncnc2c1cnn2-c1ccccc1`, the residual activity in assay [1] stood at 101%; in [2], 100%; in assay [3] it was 76%; in assay [7], 95%; in assay [9] it was 68%; in assay [10], 97%. For the same compound, the residual activity in assay [11] stood at 53%; in assay [14] it was 98%; in assay [15] it was 96%; in [16], 94%; in assay [17], 99%; in assay [19], 88%.

On to `CCN(CC)CCNC(=O)c1c(C)[nH]c(/C=C2\C(=O)Nc3ccc(Cl)cc32)c1C`, for which the residual activity in [1] stood at 43%; in assay [2] it was 23%; in assay [3], 0%; in assay [4], 47%; in assay [5], 7%; in [6], 47%. Also, the residual activity in [7] was determined as 30%; in assay [8] it was 7%; in [9], 1%; in assay [10] it was 38%; in assay [11], 5%; in assay [12] it was 9%. In addition, the residual activity was 1% in [13]; 65% in [14]; 11% in assay [15]; 1% in assay [18]; 0% in assay [19].

`O=C1NC(=O)c2c1c1c3ccccc3[nH]c1n1cncc21`: the residual activity in assay [1] was found to be 96%; in [2] it was 80%; in [3], 62%; in [4], 91%; in assay [5] it was 56%; in [6], 14%. Further, the residual activity is 1% in [7]; 3% in assay [8]; 0% in assay [9]; 37% in assay [10]; 12% in [11]; 86% in assay [12]. Besides, the residual activity in assay [13] worked out at 71%; in assay [14] it was 81%; in assay [15], 53%; in [16] it was 70%; in assay [17], 34%; in assay [18], 57%. Besides, the residual activity in [19] amounted to 8%.

For the compound `Cn1c2ccccc2c2c3c(c4c5ccccc5n(CCC#N)c4c21)CNC3=O`, the residual activity in [20] is 102% (inactive); in [1] it was 16%; in [6], 4%; in [7] it was 19%; in [8] it was 0%; in assay [9], 1%. Moreover, the residual activity was 47% in [10]; 35% in assay [11]; 53% in assay [12]; 32% in [13]; 10% in assay [16]; 9% in [17].

The values above are taken from ChEMBL document CHEMBL2218924, “A broad activity screen in support of a chemogenomic map for kinase signalling research and drug discovery” (Biochem J, 2013).
